Records with an inconclusive call do not appear. Activity calls are given as the source filed them. The calls were made as follows: active = hit-call score of the fitted dose curve at least 0.9, where 1 is the maximum; inconclusive = response in the unintended direction; inactive = score below 0.9.

One may read the AC50 as the concentration giving half of the maximal activity seen.

The target of the experiment is human Peripheral-type Benzodiazepine Receptor (PBR), TSPO (gene 706) (UniProt P30536). Kind of experiment: NVS_MP_hPBR: NovaScreen (NVS) Membrane Protein Assay for human Peripheral-type Benzodiazepine Receptor (PBR) (AID 2283331).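 Also: hits reduce radioligand binding relative to DMSO baseline.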 Put shortly: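 Using human colon-derived membranes, this one-endpoint binding test reads radioligand loss by scintillation after 1 h. Screening started at 25 uM in duplicate, with positive and negative controls on every plate, and actives moved to dose series.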
Sequence of human Peripheral-type Benzodiazepine Receptor (PBR), TSPO (gene 706) (P30536 whole entry, looked up): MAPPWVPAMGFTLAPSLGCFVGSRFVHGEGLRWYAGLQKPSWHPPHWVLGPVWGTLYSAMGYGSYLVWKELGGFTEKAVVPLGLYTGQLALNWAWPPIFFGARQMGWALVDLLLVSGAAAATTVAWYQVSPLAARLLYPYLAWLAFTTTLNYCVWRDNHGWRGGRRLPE
As to `COCC(C)N(C(=O)CCl)c1c(C)csc1C` (stereo not given), the AC50 is 9.66 µM (active).
Turning to `CC(C)(C)C(=O)C(Oc1ccc(Cl)cc1)n1cncn1` (stereo not given), the AC50 was 44 µM (active).
For the compound `O=C(Nc1ccccc1-c1ccc(Cl)cc1)c1cccnc1Cl`, the call was inactive.
In the case of `Clc1nc(Cl)nc(Nc2ccccc2Cl)n1`, the AC50 was 14.9 µM (active).
For the compound `CCCCC(C#N)(Cn1cncn1)c1ccc(Cl)cc1` (stereo not given), the result was inactive.
Take `COP(=S)(OC)SCn1nnc2ccccc2c1=O`: the half-maximal activity concentration (AC50) was 17.5 µM (active).
Same read-out and setting: then `COP(=S)(OC)Oc1ccc([N+](=O)[O-])c(C)c1`, with 25 µM (active).
In the case of `COCC(=O)N(c1c(C)cccc1C)C(C)C(=O)OC` (stereo not given), the outcome was inactive.
Still for that read-out and setting: then `CC(C)=CC1C(C(=O)OCc2coc(Cc3ccccc3)c2)C1(C)C` (stereo not given), with “inactive”.
For `Cc1nc(N(C)C)nc(OC(=O)N(C)C)c1C`, the AC50 is 12.1 µM (active).
For `N#Cc1c[nH]cc1-c1cccc2c1OC(F)(F)O2`, the result was inactive.
As for `COc1ccc(-c2ccccc2)cc1NNC(=O)OC(C)C`, the AC50 is 0.149 µM (active).
In the case of `CC(C)Oc1cccc(NC(=O)c2ccccc2C(F)(F)F)c1`, the AC50 is 0.824 µM (active).
For the compound `CCNP(=S)(OC)O/C(C)=C/C(=O)OC(C)C` (stereo not given), the AC50 is 17.5 µM (active).
On the same count and under the same terms, under `COC(=O)N(C(=O)N1CO[C@@]2(C(=O)OC)Cc3cc(Cl)ccc3C2=N1)c1ccc(OC(F)(F)F)cc1` stands 0.292 µM (active).
Still for that read-out and setting: under `CCCCOCN(C(=O)CCl)c1c(CC)cccc1CC` stands 6.37 µM (active).
The same measure, in the same setting: under `CCN(CC)c1nc(C)cc(OP(=S)(OC)OC)n1` stands 14 µM (active).
On to `OC(c1ccc(Cl)cc1)(c1ccc(Cl)cc1)C(Cl)(Cl)Cl`, for which the compound was called inactive.
For the compound `CC1(C)C(C=C(Cl)Cl)C1C(=O)OC(C#N)c1cccc(Oc2ccccc2)c1` (stereo not given), the AC50 was 14.9 µM (active).
Regarding `CCOP(=O)(OCC)Oc1nc(Cl)c(Cl)cc1Cl`, the AC50 was 4.32 µM (active).

The values are drawn from PubChem BioAssay (EPA / NIEHS).
